# “And” between values parts separate entries of the source, which are not always exact repeats. Equal values may be shown once. Results filed as inconclusive are left out. The source made the active and inactive calls. Unless noted, calls follow the shape of the dose curve; as a rule, active = well fitted inhibition curve with a large enough effect; inconclusive = small, poorly fitted or top-dose-only effect; inactive = flat fitted curve, though single readings scatter.
# Assays:
# [1] = qHTS drug screen for cell cycle checkpoint inhibitors in PARPi-resistant BRCA-mutant ovarian cancer cell lines. (AID 1963452; calls by dose curve); conditions: PEO1/OlaR viability, CellTiter-Glo luminescence, 96 h; for Z-AUC: stronger effect = lower value
# Summary of the method: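 PEO1, PEO4 and PEO1/OlaR ovarian cancer cells, 600 per well, exposed 96 h at 37C to a dilution series. Viability read by CellTiter-Glo luminescence, normalized to DMSO and empty wells; activity summarized as Z-AUC.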
# [2] = qHTS for identification of novel therapeutic agents for treatment of microphthalmiaassociated transcription factor (MiT) renal cell carcinoma (RCC) (AID 1963991; calls by dose curve); conditions: CellTiter-Glo, 48 h; for z-score: stronger effect = lower value
# Summary of the method: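 Three TFE3-fusion RCC lines (UOK109, UOK124, UOK145), 500 cells/well in complete medium, were treated with MIPE 4.0 compounds for 48 hours at 37 C. Viability was by CellTiter-Glo luminescence, normalized to DMSO (100%) and empty wells (0%); curves fitted over 11 concentrations.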
# [3] = qHTS profiling for inhibitors of Plasmodium falciparum proliferation (AID 504749);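 as to activity, negative = inhibition: 0% = DMSO vehicle and full inhibition = artemisinin control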; as to all read-outs here: nearly all actives have a fitted effect of over 60% in size; conditions: P. falciparum in erythrocytes, SYBR Green DNA, 72 h; for activity, negative = inhibition: at 28.7 µM (top of the series)
# Summary of the method: (§1)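 Readout was DNA-dye fluorescence from lysed cultures, ex 485/em 535 nm. Parasitized red cells had grown 72 h with compound; data scaled between 0.29 uM artemisinin and DMSO wells and corrected using vehicle-only plates.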
# [4] = tested on: 3D7; test: as above; conditions: P. falciparum in erythrocytes, SYBR Green DNA, 72 h; series mostly up to 28.7 µM
# Summary of the method: as §1
# [5] = tested on: 7G8; test: as above; conditions: P. falciparum in erythrocytes, SYBR Green DNA, 72 h; series mostly up to 28.7 µM
# Summary of the method: as §1
# [6] = tested on: AA1029; test: as above; conditions: P. falciparum in erythrocytes, SYBR Green DNA, 72 h; series mostly up to 28.7 µM
# Summary of the method: as §1
# [7] = tested on: AS120; test: as above; conditions: P. falciparum in erythrocytes, SYBR Green DNA, 72 h; series mostly up to 28.7 µM
# Summary of the method: as §1
# [8] = tested on: ATS189; test: as above; conditions: P. falciparum in erythrocytes, SYBR Green DNA, 72 h; series mostly up to 28.7 µM
# Summary of the method: as §1
# [9] = tested on: ATS95; test: as above; conditions: P. falciparum in erythrocytes, SYBR Green DNA, 72 h; series mostly up to 28.7 µM
# Summary of the method: as §1
# [10] = tested on: C2A; test: as above; conditions: P. falciparum in erythrocytes, SYBR Green DNA, 72 h; series mostly up to 28.7 µM
# Summary of the method: as §1
# [11] = tested on: CP185; test: as above; conditions: P. falciparum in erythrocytes, SYBR Green DNA, 72 h; series mostly up to 28.7 µM
# Summary of the method: as §1
# [12] = tested on: CP191; test: as above; conditions: P. falciparum in erythrocytes, SYBR Green DNA, 72 h; series mostly up to 28.7 µM
# Summary of the method: as §1
# [13] = tested on: CP192; test: as above; conditions: P. falciparum in erythrocytes, SYBR Green DNA, 72 h; series mostly up to 28.7 µM
# Summary of the method: as §1
# [14] = tested on: CP194; test: as above; conditions: P. falciparum in erythrocytes, SYBR Green DNA, 72 h; series mostly up to 28.7 µM
# Summary of the method: as §1
# [15] = tested on: CP201; test: as above; conditions: P. falciparum in erythrocytes, SYBR Green DNA, 72 h; series mostly up to 28.7 µM
# Summary of the method: as §1
# [16] = tested on: CP203; test: as above; conditions: P. falciparum in erythrocytes, SYBR Green DNA, 72 h; series mostly up to 28.7 µM
# Summary of the method: as §1
# [17] = tested on: CP211; test: as above; conditions: P. falciparum in erythrocytes, SYBR Green DNA, 72 h; series mostly up to 28.7 µM
# Summary of the method: as §1
# [18] = measured here: PEO1 parental Z-AUC
# [19] = TFE3-RCC UOK109 viability, measured here: UOK109 Z-AUC
# [20] = TFE3-RCC viability, measured here: UOK124 Z-AUC
# [21] = TFE3-RCC viability, measured here: UOK145 Z-AUC
# Potency is read from the fitted curve at half-maximal effect.
structure (smiles),measurement,setting,value
NC(CO)C(=O)NNCc1ccc(O)c(O)c1O (stereo not given),Z-AUC,[1],-0.229 (inactive)
same,Z-AUC,[1]; [18],-0.392
same,Z-AUC,[1]; measured here: PEO4 Z-AUC,-0.375
same,z-score,[2]; [19],0.539
same,z-score,[2]; [20],-0.122
same,z-score,[2]; [21],0.506
CC(=O)OCC(CCn1cnc2cnc(N)nc21)COC(C)=O,Z-AUC,[1],1.18 (inactive)
same,Z-AUC,[1]; [18],1.12
same,Z-AUC,[1]; measured here: PEO4 Z-AUC,1.62
same,z-score,[2]; [19],0.583
same,z-score,[2]; [20],0.498
same,z-score,[2]; [21],1.13
same,"activity, negative = inhibition",[3]; parasite line A,-2.23% (inactive)
same,"activity, negative = inhibition",[3]; parasite line B,0.392% (inactive)
same,Potency,[4],inactive
same,Potency,[5],inactive
same,Potency,[6],inactive
same,Potency,[7],inactive
same,Potency,[8],inactive
same,Potency,[9],inactive
same,Potency,[10],inactive
same,Potency,[11],inactive
same,Potency,[12],inactive
same,Potency,[13],inactive
same,Potency,[14],inactive
same,Potency,[15],inactive
same,Potency,[16],inactive
same,Potency,[17],inactive
O=C(C1CCCCC1)N1CC(=O)N2CCc3ccccc3C2C1 (stereo not given),Z-AUC,[1],1.17 (inactive)
same,Z-AUC,[1]; [18],0.752
same,Z-AUC,[1]; measured here: PEO4 Z-AUC,1.07
same,z-score,[2]; [19],-4.91
same,z-score,[2]; [20],0.786
same,z-score,[2]; [21],-3.49
CN(C)C(=O)C(CCN1CCC(O)(c2ccc(Cl)cc2)CC1)(c1ccccc1)c1ccccc1,Z-AUC,[1],-1.16 (inactive)
same,Z-AUC,[1]; [18],-0.647
same,Z-AUC,[1]; measured here: PEO4 Z-AUC,-0.794
CC1COc2c(N3CCN(C)CC3)c(F)cc3c(=O)c(C(=O)O)cn1c23 (stereo not given),Z-AUC,[1],-0.369 (inactive)
same,Z-AUC,[1]; [18],0.841
same,Z-AUC,[1]; measured here: PEO4 Z-AUC,-0.196
COc1ccc2c(c1)c(CC(=O)O)c(C)n2C(=O)c1ccc(Cl)cc1,Z-AUC,[1],0.8 (inactive)
same,Z-AUC,[1]; [18],0.391
same,Z-AUC,[1]; measured here: PEO4 Z-AUC,0.536
O=C1c2c(O)ccc(O)c2C(=O)c2c(NCCNCCO)ccc(NCCNCCO)c21,Potency,[1],195 nM (active)
same,Z-AUC,[1]; [18],-2.48
same,Z-AUC,[1]; measured here: PEO4 Z-AUC,-2.26
same,Potency,"[2]; TFE3-RCC UOK109 viability, active = Z-AUC below -0.8 in all three lines",1050 nM (active)
same,z-score,[2]; [19],-2.02
same,z-score,[2]; [20],-1.52
same,z-score,[2]; [21],-2.08
same,Potency,[3]; parasite line A,3160 nM (active)
same,Potency,[3]; parasite line B,3160 nM (active)
same,Potency,[4],2000 nM (active)
same,Potency,[5],1260 nM (active)
same,Potency,[6],2510 nM (active)
same,Potency,[7],2240 nM (active)
same,Potency,[8],2820 nM (active)
same,Potency,[9],2240 nM (active)
same,Potency,[10],3160 nM (active)
same,Potency,[11],3160 nM (active)
same,Potency,[12],3550 nM (active)
same,Potency,[14],6420 nM (active)
same,Potency,[15],6420 nM (active)
same,Potency,[17],6420 nM (active)
CCOC(=O)C(C)(C)Oc1ccc(Cl)cc1,Z-AUC,[1],0.714 (inactive)
same,Z-AUC,[1]; [18],0.586
same,Z-AUC,[1]; measured here: PEO4 Z-AUC,0.762
same,z-score,[2]; [19],-1.29
same,z-score,[2]; [20],0.307
same,z-score,[2]; [21],0.606
same,"activity, negative = inhibition",[3]; parasite line A,5.66% (inactive)
same,"activity, negative = inhibition",[3]; parasite line B,12.1% (inactive)
same,Potency,[4],inactive
same,Potency,[5],inactive
same,Potency,[6],inactive
same,Potency,[7],inactive
same,Potency,[8],inactive
same,Potency,[9],inactive
same,Potency,[10],inactive
same,Potency,[11],inactive
same,Potency,[12],inactive
same,Potency,[13],inactive
same,Potency,[14],inactive
same,Potency,[15],inactive
same,Potency,[17],inactive
C[C@H]1c2cccc(O)c2C(O)=C2C(=O)[C@]3(O)C(O)=C(C(N)=O)C(=O)[C@@H](N(C)C)[C@@H]3[C@@H](O)[C@@H]21,Z-AUC,[1],0.309 (inactive) and -0.104 (inactive)
same,Z-AUC,[1]; [18],0.47 and 0.545
same,Z-AUC,[1]; measured here: PEO4 Z-AUC,0.542 and 0.724
CC(C(=O)O)c1cccc(C(=O)c2ccccc2)c1 (stereo not given),Z-AUC,[1],0.0263 (inactive)
same,Z-AUC,[1]; [18],0.275
same,Z-AUC,[1]; measured here: PEO4 Z-AUC,0.507
same,z-score,[2]; [19],0.978
same,z-score,[2]; [20],0.474
same,z-score,[2]; [21],0.0276
CCc1cccc2c3c([nH]c12)C(CC)(CC(=O)O)OCC3 (stereo not given),Z-AUC,[1],0.208 (inactive)
same,Z-AUC,[1]; [18],0.962
same,Z-AUC,[1]; measured here: PEO4 Z-AUC,0.882
same,z-score,[2]; [19],0.838
same,z-score,[2]; [20],0.432
same,z-score,[2]; [21],0.577

# — PubChem BioAssay (NCATS)
